This is an account of results in PubChem BioAssay AID1851 (National Center for Advancing Translational Sciences (NCATS), 2009).

Screen size: about 16,000 compounds; about 5,100 (32%) were called active. Inconclusive results (about 25%) are left out. The list shows a part of the results. Unmarked numbers belong to inactive results. Calls follow the shape of the dose curve; as a rule, active = well fitted curve in the direction sought with a large enough effect; inconclusive = small, poorly fitted or top-dose-only effect, or effect the other way; inactive = no such curve, though single readings can be large or run the other way.

One may read the AC50 as the midpoint of the concentration-response curve, whichever way the signal moves.
% is scaled to controls: 0 for no effect and ±100 for the full control effect.

The target of the test is Cytochrome P450 3A4 (Homo sapiens) (UniProt P08684). Description: Cytochrome panel assay with activity outcomes. To be noted: recombinant CYP, pro-luciferin dealkylation, luminescence, p450-cyp3a4; series mostly up to 57.1 µM; activity, negative = inhibition: at the top concentration.
Chain of Cytochrome P450 3A4 (Homo sapiens) (P08684 whole entry, looked up): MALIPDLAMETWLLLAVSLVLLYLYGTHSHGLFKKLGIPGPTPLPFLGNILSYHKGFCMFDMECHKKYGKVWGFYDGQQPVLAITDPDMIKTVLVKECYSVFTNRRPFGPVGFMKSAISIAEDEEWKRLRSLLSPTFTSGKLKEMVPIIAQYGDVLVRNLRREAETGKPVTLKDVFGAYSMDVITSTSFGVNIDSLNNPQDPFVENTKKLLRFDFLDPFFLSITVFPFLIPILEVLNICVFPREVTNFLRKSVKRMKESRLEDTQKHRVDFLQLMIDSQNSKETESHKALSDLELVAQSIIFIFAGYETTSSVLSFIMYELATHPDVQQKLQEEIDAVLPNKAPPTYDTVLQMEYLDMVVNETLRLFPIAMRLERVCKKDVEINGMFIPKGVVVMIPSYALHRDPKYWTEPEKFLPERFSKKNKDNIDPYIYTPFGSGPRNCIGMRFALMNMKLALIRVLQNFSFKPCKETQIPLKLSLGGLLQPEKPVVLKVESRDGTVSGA
As to `O=[N+]([O-])c1ccc(CSCc2ccc(Cl)cc2)cc1`, the activity, negative = inhibition is -19.8% [at 11.4 µM].
With `COc1ccc(/C(C#N)=C/c2c(-c3ccc(Cl)cc3)nc3c(C)cccn23)cc1`, the AC50 was 2.82 µM (active).
As to `COc1ccc2[nH]cc(CCNc3ncncc3-c3cccnc3)c2c1`, the AC50 is 0.794 µM (active).
For the molecule `COc1ncc2nc(CCc3ccccc3)c(=O)n(CCc3ccccc3)c2n1`, the AC50 was 3.16 µM (active).
Turning to `CCCc1nnc(NC(=O)Cn2cnc3ccccc3c2=O)s1`, the “activity, negative = inhibition” value was -10.1%.
For the molecule `COC(=O)[C@H]1C[C@@H]1[C@H](NC(C)=O)c1ccccc1`, the “activity, negative = inhibition” value was -23.7%.
On the same count and under the same terms, the value for `CN(C(=O)Cn1nnc(-c2cccc(C(F)(F)F)c2)n1)C1CCCCC1` was -16.8%.
In the case of `Cc1cccc2c1OCC/C2=N\NC(=O)COc1ccccc1Cl`, the “activity, negative = inhibition” value was 0.168%.
As for `Cc1cc(=O)[nH]c(-n2[nH]c3c(c2=O)CCCC3)n1`, the “activity, negative = inhibition” value was -8.37%.
On the same count and under the same terms, the value for `CCOC(=O)c1[nH]c(C(=O)O)c(CCC(=O)OC)c1C` was 6.89%.
Consider `Nn1c(SCC(=O)N2CCOCC2)nnc1-c1ccccc1Cl`, for which the “activity, negative = inhibition” value is 14.8%.
`Cc1cc(C)n(-c2nc(NCC(C)O)c3c4c(sc3n2)COC(C)(C)C4)n1` (stereo not given): the activity, negative = inhibition is -17.9% [at 11.4 µM].
Still for that read-out and setting: next, `CCCCC1CCC(c2nc(-c3ccccn3)no2)CC1` (stereo not given): 5.4% [at 2.29 µM]; `COc1ccc(N2C(N)=NC(N)=NC2(C)C)cc1`: 8.11%.
For `O=C(Nc1cccc2ncccc12)c1ccc(-c2ccc(Br)cc2)o1`, the AC50 is 2.82 µM (active).
In the case of `COc1ccc2c(c1)-c1ccccc1S(=O)(=O)N2C`, the “activity, negative = inhibition” value was -20.4%.
On to `COc1ccc(NC(=O)N2CC3(CCN(C(=O)c4csnn4)CC3)C2)cc1`, for which the “activity, negative = inhibition” value was -19.1%.
Same read-out and setting: the value for `CCOc1ccccc1NC(=O)CCC(=O)O` was -0.16%.
`CCN(CC)C(=O)Cn1cc(/C=C(\C#N)C(=O)N2CCN(c3ccccc3)CC2)c2ccccc21`: the AC50 is 0.891 µM (active).
The same measure, in the same setting: the value for `CCC/C=C(\CCC)C(NS(=O)(=O)c1ccc(Cl)cc1)c1ccc(C(=O)OC)cc1` (stereo not given) was 3.98 µM (active).
Take `CCNc1ncc2nc(-c3cn(C)c4ccccc34)c(=O)n(Cc3cccc(OC)c3)c2n1`: the AC50 is 3.98 µM (active).
Same read-out and setting: next, `Cc1ccc2c(c1)N[C@H](c1ccc(C(=O)O)cc1)c1cccn1-2`: 0.0501 µM (active).
For `COc1ccccc1C(c1nnnn1C(C)(C)C)N1CCCc2ccccc21` (stereo not given), the AC50 was 10 µM (active).
As to `O=C(NCC(=O)N(c1ccccc1)C(C(=O)NC1CCCC1)c1cccnc1)c1cccs1` (stereo not given), the AC50 was 2 µM (active).
In the case of `COCCCNC(=O)CN(c1ccc(OC)cc1)S(=O)(=O)c1ccc(NC(C)=O)cc1`, the AC50 is 12.6 µM (active).
On the same count and under the same terms, the value for `COc1ccccc1CC(=N)N1C[C@@H]2C(=O)CCC(c3ccccc3)(c3ccccc3)[C@@H]2C1` was 3.16 µM (active); that for `O=C(CS(=O)c1cccc(Cl)c1)Nc1ccccc1Cl` (stereo not given) was 14.1 µM (active).
For the molecule `CN(C)S(=O)(=O)Oc1ccccc1C(=O)Nc1cccc(C(F)(F)F)c1`, the AC50 was 11.2 µM (active).
Turning to `Clc1ccc2c(NCCNc3ccnc4cc(Cl)ccc34)ccnc2c1`, the activity, negative = inhibition was 4.32% [at 11.4 µM].
Consider `COC(=O)[C@@]1(Cc2ccccc2)[C@H]2c3cc(C(=O)N4CCCC4)n(Cc4c(CO)[nH]cc(C)c4=O)c3C[C@H]2CN1C(=O)c1ccccc1`, for which the AC50 is 2.51 µM (active).
Same read-out and setting: next, `Cc1ccc(Nc2c([N+](=O)[O-])ccc3c2=NC2(CCCCC2)N=3)cc1`: 7.08 µM (active).
Consider `Cc1cccc(CNc2nc(-c3ccccc3CN(C)C)nc3ccccc23)c1`, for which the AC50 is 10 µM (active).
Regarding `CC(C)NC(=O)/C(=N\O)c1ccccc1`, the “activity, negative = inhibition” value is 0.0184%.
For the molecule `S=c1[nH]c2cc(Cl)ccc2s1`, the activity, negative = inhibition was -16.9% [at 2.29 µM].
Still for that read-out and setting: the value for `O=C(Nc1cnn(Cc2ccc(Cl)cc2)c1)c1ccc([N+](=O)[O-])cc1` was -0.424% [at 2.29 µM].
For `Cc1cc(N2CCOCC2)ccc1/C=C1\SC(=O)N(C(C)C)C1=O`, the “activity, negative = inhibition” value is -18.9%.
Take `N/N=C1/CC(=O)NC(=O)N1`: the “activity, negative = inhibition” value is -21.1% [at 11.4 µM].
Same read-out and setting: the value for `OC[C@@H]1O[C@@H](n2cnc3c(SCc4ccccc4)ncnc32)[C@@H](O)[C@H]1O` was 7.88% [at 11.4 µM]; that for `Cc1cc(C(F)(F)F)n2nc(-c3cnn(C)c3C(F)(F)F)c(Cl)c2n1` was -19%.
For `Cc1ccc(-n2nnnc2SCC(=O)NNC(=O)c2ccco2)c(C)c1`, the AC50 was 22.4 µM (active).
Turning to `CCNc1ncc2nc(CCc3ccccc3)c(=O)n(-c3ccc(OC)cc3)c2n1`, the AC50 was 6.31 µM (active).
On the same count and under the same terms, next, `c1cncc(-c2nc(NCc3cccs3)c3ccccc3n2)c1`: 2 µM (active).
Consider `O=C(O)c1ccc(C(=O)c2ccccc2)c(C(=O)O)c1`, for which the “activity, negative = inhibition” value is -42.2% [at 11.4 µM].
`Nc1ccc(CCNc2ncnc3c2ncn3[C@@H]2O[C@@H](CO)[C@H](O)[C@@H]2O)cc1`: the AC50 is 25.1 µM (active).
On the same count and under the same terms, next, `CCNc1ncc2nc(-c3ccccc3)c(=O)n(Cc3cccs3)c2n1`: 15.8 µM (active); `CNc1nc(C)cc(C)c1S(=O)(=O)c1ccc(C)cc1`: 4.47 µM (active).
With `O=C(O)C1CCN(c2c([N+](=O)[O-])cc(C(F)(F)F)cc2[N+](=O)[O-])CC1`, the “activity, negative = inhibition” value was 4.13%.
As to `CC(=O)N1CCC2(CC1)CCN(C(=O)Nc1cccc(F)c1)CC2`, the “activity, negative = inhibition” value is -34.7%.
Still for that read-out and setting: next, `COc1ccccc1-c1cc(NCc2cnc(C)cn2)ncn1`: -29.9%; `O[C@@H](COc1cccc2ccccc12)CN1CCOCC1`: -6.73% [at 11.4 µM].
On to `COc1ccc(C2C(C#N)=C(N)OC3=C2C(=O)CC(C)(C)C3)c([N+](=O)[O-])c1OC` (stereo not given), for which the AC50 was 5.01 µM (active).
For `Cc1noc(C)c1-c1cc(NCc2ccccc2)ncn1`, the “activity, negative = inhibition” value is -7.55%.
Consider `CCOC(=O)c1nnn(-c2nonc2N)c1-c1ccc(C)cc1`, for which the activity, negative = inhibition is -14.1% [at 2.29 µM].
`C=CCn1c(=O)c(C(=O)NCCN(CC)CC)c(O)c2ccccc21`: the “activity, negative = inhibition” value was -20.6%.
Still for that read-out and setting: next, `Cc1ccc(C(=O)Cn2nnc3c(sc4nc5c(c(-c6ccccc6)c43)CCC5)c2=O)cc1`: -10.2%.
On the same count and under the same terms, the value for `Cc1noc(C)c1C(=O)N1CCC[C@@]2(CCN(c3ncccn3)C2)C1` was -27.9%.
Regarding `CC(CC(=O)O)(CC(=O)O)C(=O)O`, the “activity, negative = inhibition” value is -8.15% [at 11.4 µM].
Still for that read-out and setting: the value for `COc1ccccc1NC(=O)c1ccc(-n2cccn2)nc1` was 0.809%.
Turning to `Cn1c(SCC(=O)c2ccc3c(c2)Cc2ccccc2-3)nnc1-c1ccccc1`, the concentration at half-maximal activity (AC50) is 8.91 µM (active).
Consider `COC(=O)C/C=C\[C@@H](C)[C@@H](/C=N\OC[C@@H]1O[C@H](c2ccccc2)C=C[C@@H]1Oc1ccc(OC)cc1)OC`, for which the AC50 is 3.16 µM (active).
On the same count and under the same terms, the value for `Cc1ccc(C(c2nnnn2C2CCCC2)N2CCN3CCCC3C2)cc1` (stereo not given) was 14.1 µM (active).
For the molecule `CC#CCOC(=O)c1c(C)nc2sc3c(c2c1N)CC[C@@H](O)C3`, the AC50 is 3.16 µM (active).
On to `Cc1cc2c(cc1C)NC(c1nc3ccccc3[nH]1)C1=C(CC(C)(C)CC1=O)N2` (stereo not given), for which the AC50 is 12.6 µM (active).
Regarding `O=C1C=C[C@@H](O)[C@H]2[C@@H]3C(=O)N(c4cccc(Oc5ccccc5)c4)C(=O)[C@@H]3CC[C@H]12`, the activity, negative = inhibition was -11.6% [at 11.4 µM].
Regarding `O=C(CN1C(=O)NC2(CCCC2)C1=O)NCCC1=CCCCC1`, the “activity, negative = inhibition” value was -28.6%.
For `Cc1ccc(C(=O)Nc2ccc3nccnc3c2)cc1`, the AC50 was 14.1 µM (active).
As for `C[C@@H](C(=O)Nc1ccc2ccccc2c1)[C@@H]1C[C@@]1(C)[C@@H](NS(=O)(=O)c1ccc(-c2ccccc2)cc1)c1ccccc1`, the “activity, negative = inhibition” value is -22%.
Still for that read-out and setting: next, `CCCc1cc2c(=O)c(-c3ccc4c(c3)OCCO4)coc2cc1OC(=O)c1ccco1`: 9.62% [at 2.29 µM].
Regarding `Cc1cc(C)c(-c2cc([C@H](C)O/N=C\[C@@H](C)[C@H](OCc3ccccc3)C(C)C)on2)c(C)c1`, the activity, negative = inhibition was -37.1% [at 11.4 µM].
For the molecule `COc1ccccc1CN1CC[C@@]2(CCCN(C(=O)c3cccn3C)C2)C1`, the AC50 was 12.6 µM (active).
On to `O=S(=O)(Nc1ccc(Cc2ccncc2)cc1)c1ccc(Cl)c(Cl)c1`, for which the half-maximal activity concentration (AC50) was 0.398 µM (active).
`Cc1noc(C)c1-c1nccc(NCc2ccccc2)n1`: the AC50 was 5.01 µM (active).
Consider `COc1ccc(/C=N/NC(=O)c2ccn[nH]2)cc1COc1ccc(F)cc1`, for which the “activity, negative = inhibition” value was -10.3% [at 2.29 µM].
The same measure, in the same setting: next, `COC(=O)N1CCC2(CC1)CN(C(=O)Nc1ccccc1)C2`: -1.42%.
On to `Cc1nc(SC(C(=O)c2ccccc2)c2ccccc2)n[nH]1` (stereo not given), for which the AC50 is 7.08 µM (active).
`Cc1ccc(C)c(NC(=O)Cn2c([N+](=O)[O-])cnc2C)c1`: the “activity, negative = inhibition” value is -16.5%.
`NCCSCCc1ccccc1`: the activity, negative = inhibition was -8.42% [at 11.4 µM].
Regarding `COc1cc(-c2nnc(SCC3(c4ccc(Br)cc4)OCCO3)o2)cc(OC)c1OC`, the AC50 is 12.6 µM (active).
Consider `Cc1nc(-c2cccnc2)sc1C(=O)Nc1ccc(Cl)cc1`, for which the AC50 was 14.1 µM (active).
For the molecule `CCN(CC)S(=O)(=O)c1ccc2c(c1)nc(SCC(=O)N1CCOCC1)n2-c1ccccc1OC`, the AC50 was 3.98 µM (active).
For `Cc1cccc(Sc2c([N+](=O)[O-])ncn2C)n1`, the “activity, negative = inhibition” value is -3.51%.
Still for that read-out and setting: the value for `CC(C)[C@@H](OCc1ccccc1)[C@H](C)/C=N\OC[C@@H](O)[C@@H]1O[C@@H]2OC(C)(C)O[C@@H]2[C@H]1O` was -28.7% [at 11.4 µM].
`CC1Cc2ccccc2N1C(=O)CCN1C(=O)C2C3C=CC(C3)C2C1=O` (stereo not given): the AC50 was 1.41 µM (active).
Consider `Cc1c(C(=O)Nc2nccs2)sc2nc(-c3cccs3)cc(C(F)(F)F)c12`, for which the AC50 was 14.1 µM (active).
As for `CCOC(=O)c1nnn(-c2nonc2N)c1-c1ccccc1`, the AC50 was 15.8 µM (active).
Turning to `CC(/C=N/NC(=O)Cc1cccs1)=C\c1ccco1`, the activity, negative = inhibition was 1.99% [at 2.29 µM].
Still for that read-out and setting: next, `CCOC(=O)C1=C(C)NC(=O)NC1c1ccoc1` (stereo not given): 15% [at 2.29 µM].
The same measure, in the same setting: the value for `NC1=C2NC=N[C@@H]2N(C/C=C\c2ccccc2)C=N1` was -17.9% [at 11.4 µM].
Regarding `COc1ccc(CN[C@H](C)C(=O)O)cc1`, the activity, negative = inhibition is 0.14% [at 11.4 µM].
Still for that read-out and setting: next, `COc1ccc(-c2oc3ccccc3c(=O)c2OC(=O)c2ccc(C)cc2)cc1`: 2.5%.
On to `NCc1ccc(C(=O)O)cc1`, for which the activity, negative = inhibition is -14.2% [at 11.4 µM].
For `CCOC(=O)N1CCN(C(=O)C(CC)n2nc(C)c3sc4ccccc4c3c2=O)CC1` (stereo not given), the AC50 is 7.08 µM (active).
With `CN(C)CCCN1c2ccccc2Sc2cnccc21`, the AC50 is 1.58 µM (active).
As for `COc1ccccc1NC(=O)CN1CCN(CC(=O)Nc2ccc(OCc3ccccc3)cc2)CC1`, the “activity, negative = inhibition” value is -17.7%.
In the case of `O=C(Nn1cnc2ccccc2c1=O)c1ccc(F)cc1Cl`, the “activity, negative = inhibition” value is -7.59%.
